Laboratory results published in PubChem BioAssay AID2629 (Broad Institute, 2010).
Hit rate of the full screen: of about 320,000 compounds, about 1,900 (0.59%) were called active. Rule as the data show it: active = inhibition mostly above about 10% (no sharp cut-off); inactive = mostly below about 6.7%. This excerpt belongs to a sample that is enriched for actives.

Each compound was assayed against Protein LANA1 (Human herpesvirus 8 type P (isolate GK18)) (UniProt Q9QR71) (assay: blockers of LANA interaction with H2A/H2B – biochemical, FP readout, HTS, primary screen (AID 2629)). Details: cell-free LANA-H2A/H2B peptide, fluorescence polarization, stronger effect = higher value, concentration not given here.
Protein LANA1 (Human herpesvirus 8 type P (isolate GK18)), sequence (Q9QR71 whole entry, looked up): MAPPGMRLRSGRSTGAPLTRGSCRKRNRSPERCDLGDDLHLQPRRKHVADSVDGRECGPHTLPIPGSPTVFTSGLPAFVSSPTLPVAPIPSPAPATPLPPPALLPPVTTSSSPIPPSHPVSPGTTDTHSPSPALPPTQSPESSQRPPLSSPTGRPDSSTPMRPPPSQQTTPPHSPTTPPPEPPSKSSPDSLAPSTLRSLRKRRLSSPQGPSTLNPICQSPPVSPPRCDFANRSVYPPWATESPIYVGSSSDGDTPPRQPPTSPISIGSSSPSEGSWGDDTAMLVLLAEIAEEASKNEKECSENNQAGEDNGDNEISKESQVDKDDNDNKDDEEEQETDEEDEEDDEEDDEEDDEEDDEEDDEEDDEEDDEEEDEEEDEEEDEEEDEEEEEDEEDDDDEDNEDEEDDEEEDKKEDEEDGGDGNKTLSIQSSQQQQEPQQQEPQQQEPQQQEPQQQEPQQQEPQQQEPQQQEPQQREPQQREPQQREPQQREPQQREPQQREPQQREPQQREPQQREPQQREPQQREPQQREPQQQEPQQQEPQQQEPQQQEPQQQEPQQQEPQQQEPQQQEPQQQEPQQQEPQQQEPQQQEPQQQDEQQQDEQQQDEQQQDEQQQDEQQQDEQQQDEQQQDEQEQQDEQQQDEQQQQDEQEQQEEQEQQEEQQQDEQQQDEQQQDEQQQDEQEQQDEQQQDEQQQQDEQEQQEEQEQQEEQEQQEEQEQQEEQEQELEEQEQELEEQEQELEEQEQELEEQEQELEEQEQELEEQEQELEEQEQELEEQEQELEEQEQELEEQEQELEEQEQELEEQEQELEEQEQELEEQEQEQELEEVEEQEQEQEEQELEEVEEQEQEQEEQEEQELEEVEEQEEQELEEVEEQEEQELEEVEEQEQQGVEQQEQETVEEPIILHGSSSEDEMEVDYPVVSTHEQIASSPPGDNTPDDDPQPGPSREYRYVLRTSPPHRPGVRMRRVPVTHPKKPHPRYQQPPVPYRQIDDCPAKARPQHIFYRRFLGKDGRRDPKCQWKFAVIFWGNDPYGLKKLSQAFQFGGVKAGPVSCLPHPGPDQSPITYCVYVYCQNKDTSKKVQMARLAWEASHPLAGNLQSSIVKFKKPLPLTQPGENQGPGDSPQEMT

inhibition, inactive:
COc1ccccc1C(=O)N1CCNC(=O)C1CC(=O)Nc1ccc(Cl)cc1 (stereo unspecified) -4.24%
CC(C)(C)C1CCC(OC(=O)CCC(=O)Nc2ccccc2)CC1 (stereo unspecified) -3.13%
CCCn1nc(Oc2nc(NC(C)C)nc(N(C)C)n2)ccc1=O -2.39%
Cc1cccnc1NC(=O)Cn1c(=O)oc2ccccc21 10.8%
COc1ccc(C(=O)NC2CC2)cc1OC1CCN(Cc2cnn(C)c2)CC1 2.53%
CN(CC(=O)Nc1cccc(F)c1)C(=O)C1CC(=O)N(CCc2ccccc2)C1 (stereo unspecified) -5.92%
CCOC(=O)c1[nH]c2ccc(OC)cc2c1NC(=O)N1CCOCC1 -1.57%
O=C(Nc1c(C(=O)N2CCCCC2)cnn1-c1ccccc1)c1ccco1 0.114%
O=C(NCCN1CCOCC1)c1cc(-c2cccs2)nc2ccccc12 14%
Cc1cccc(NS(=O)(=O)c2ccc(C)c(C(N)=O)c2)c1 2.17%
COc1ccc(OC)c(NC(=O)CSc2nc(N)c(-c3ccccc3)c(=O)[nH]2)c1 4.91%
CCCC(=O)OCC(=O)Nc1cc(Cl)ccc1[N+](=O)[O-] 3.99%
COc1ccc(Cc2cc(-c3ccc(F)cc3)n[nH]c2=O)cc1 -1.23%
Cc1ccc2c(c1)N(CC(=O)NCCCN1CCCCC1)C(=O)c1cccnc1O2 3.43%
CSCC[C@H](NC(=O)N1CCn2c1nc1ccccc12)C(=O)NC1CCCCC1 -4.45%
Cc1ccc(N/C(N)=N/c2nc(C(F)(F)F)cc(C(F)(F)F)n2)cc1 1.07%
COc1ccc(Cl)cc1N(CC(=O)N/N=C/c1ccc(OCC(N)=O)cc1)S(C)(=O)=O 0.205%
Cc1ccc(C2NC(C(=O)O)CS2)cc1 (stereo unspecified) 1.22%
CC(C)NC(=O)Nc1cccc2c1O[C@@H](CN(C)S(=O)(=O)c1ccc(F)cc1)[C@@H](C)CN([C@H](C)CO)C2=O -0.984%
COc1cc(NC(=O)c2ccccc2)c(OC)cc1NC(=O)Cc1ccccc1 -1.39%
CCOC(=O)C(NS(=O)(=O)c1ccc(C)cc1)(C(F)(F)F)P(=O)(OCC(C)C)OCC(C)C (stereo unspecified) -0.856%
Oc1ccc(N2CCN(C(=S)NCc3ccccc3)CC2)cc1 -0.124%
N/C(=N\c1nc2ccccc2o1)NC(=O)C(Cc1ccccc1)N1C(=O)c2ccccc2C1=O (stereo unspecified) -0.102%
O=S(=O)(NC1CCCCC1N1CCCCC1)c1ccc(Cl)cc1 (stereo unspecified) 9.78%
NC(=O)CN1CCCC1c1ccc2c(c1)OCCO2 (stereo unspecified) 2.74%
COc1ccc(OC)c(NC(=O)N[C@H](Cc2ccccc2)C(=O)NN)c1 1.67%
COc1ccc(C(=O)n2nc(C)c(Br)c2C)cc1OC 2.73%
CC(C)(C)c1ccc(C(=O)NCc2nnc(SCC(=O)N3CCCc4ccccc43)n2-c2ccccc2)cc1 2.13%
CCN(C(=O)COC(=O)c1ccccc1O)c1cccc2ccccc12 4.86%
CCc1ccc2nc3sc(C(=O)Nc4nnc(CC)s4)c(N)c3cc2c1 -1.19%
Cc1noc(C)c1COc1ccc(C(=O)NCCOc2ccccc2)cc1 2.1%
Cc1ccc(C(=O)COC(=O)CCN2C(=O)C3C4CCC(C4)C3C2=O)cc1C (stereo unspecified) 0.254%
CCCc1cc(=O)[nH]c(SCC(=O)c2c(N)n(CC(C)C)c(=O)n(C)c2=O)n1 -3.84%
COc1ccc(C(=O)COC(=O)C(O)c2ccccc2)c(OC)c1 (stereo unspecified) -6.19%
COc1cccc(N2CC(C(=O)Nc3c(C)cccc3C)CC2=O)c1 (stereo unspecified) -1.43%
COc1ccc(C2=CC(c3cccc(OC)c3)n3nnnc3N2)cc1 (stereo unspecified) -1.03%
O=C1C=C(c2ccnc3cc(Cl)ccc23)C[C@@H](c2ccc3c(c2)OCO3)C1 0.0706%
Cn1c(C(=O)OC(C(=O)NC2CCCCC2)c2ccccn2)cc2sccc21 (stereo unspecified) -2.12%
CCCCNc1nc2c(c(=O)[nH]c(=O)n2C)n1CCOc1ccccc1 -0.364%
CC(C)CC(=O)Nc1cc(C(F)(F)F)ccc1N1CCOCC1 3.7%
O=c1cc(-c2ccccc2)[nH]c2cc(F)ccc12 -0.193%
Brc1ccc(-c2n(-c3ccccn3)c3ccccc3[n+]2-c2ccccn2)cc1 5.04%
COc1ccc(N2CCN(Cc3ccc(Br)s3)CC2)cc1 0.937%
CC1(C)N=C(c2ccccn2)C(C)(C)N1O 3.45%
CCS(=O)(=O)n1nc(-c2ccccc2)nc1SCc1ccccc1 0.944%
CSCCC(NC(=O)c1ccccc1)C(=O)N1CCCCCCC1 (stereo unspecified) 3.36%
FC(F)Oc1ccccc1C1CC(c2ccc(Br)s2)Nc2ncnn21 (stereo unspecified) 2.23%
S=c1[nH]nc(Nc2ccccc2)s1 6.41%
CC1(C)CC(=O)C(C2c3ccccc3S(=O)(=O)c3ccccc32)C(=O)C1 -4.3%
CC(CC(=O)N1CCN(S(=O)(=O)c2ccccc2)CC1)n1cncn1 (stereo unspecified) 0.88%
CC(=O)Nc1ccc(S(=O)(=O)NC2(C(F)(F)F)C(=O)Nc3c2c(=O)[nH]c(=O)n3Cc2ccccc2)cc1 (stereo unspecified) -2.71%
Oc1ccc(-c2onc3ccc(Cl)cc23)cc1 3.12%
Cc1cccc(N2CC(C)Cn3c2nc2c3c(=O)n(CC(=O)OCc3ccccc3)c(=O)n2C)c1 (stereo unspecified) 0.536%
COc1cc(C(=O)OC(C)C(=O)NCC2CCCCC2)cc(NC(=O)c2ccco2)c1OC (stereo unspecified) 1.94%
O=C(NCC12CC3CC(C1)CC(CNC(=O)N1CCCC1)(C3)C2)N1CCCC1 -3.32%
O=S(=O)(NC1CCCCC1)c1ccc(F)c2ccccc12 -1.01%
CC(C)(C)C1CCC(C(=O)NCC(c2cccs2)N2CCOCC2)CC1 (stereo unspecified) -3%
O=C(Cc1ccccc1)NC(=S)Nc1ccc(N2CCCCC2)cc1 2.3%
Oc1ccccc1CNc1ncc(Br)cc1Br -2.38%
Cc1c(C(C)CCCO)oc(=O)c2c1Oc1c(C)c(C(C)C[C@@H](C)O)oc(=O)c1C2 (stereo partly specified) -3.56%
COc1ccc(NC(=O)CCCC(=O)c2ccccc2)cc1 2.03%
CCc1c(C)nc2ncnn2c1N1CCC(C(=O)NCc2ccc3c(c2)OCO3)CC1 0.84%
COc1cc(NC(=O)c2ccccc2NS(=O)(=O)c2ccc(Cl)s2)cc(OC)c1 -1.77%
O=C(/C=C/Nc1ccc(S(=O)(=O)Nc2cnc3ccccc3n2)cc1)c1cccnc1 5.47%
Cc1onc(-c2ccccc2Cl)c1C(=O)NCCn1ccc2ccccc21 -5.8%
Cc1ccccc1-n1cc(CNC(=O)CC2C(=O)NCCN2C/C=C/c2ccccc2)cn1 (stereo unspecified) -1.56%
COc1ccc(NC(=O)C2CCCN(S(=O)(=O)c3cccc4cccnc34)C2)cc1OC (stereo unspecified) 2.61%
CCCCNC(=O)OCCSCCS(=O)(=O)c1ccc(Cl)cc1 -3.62%
COc1ccc(NC(=O)C2CCC(CNc3c(N4CCCCC4)c(=O)c3=O)CC2)c(OC)c1 (stereo unspecified) 2.53%
CCOc1c2ccc(C(=O)NCc3ccc(OC(F)(F)F)cc3)cc2nn1C -0.924%
Cc1cc(=O)n2nc(N3CCCC(C(=O)N4CCN(C)CC4)C3)sc2n1 (stereo unspecified) 0.763%
O=C(CSc1nc2ccccc2c(=O)n1-c1ccccc1F)N1CCOCC1 -5.04%
COc1cccc(CN2CCN(Cc3ccc4cccc(F)c4n3)CC2CCO)c1 (stereo unspecified) -3.14%

inhibition, active:
O=C(NCCCN1CCCCC1)C1CC(=O)N(CCc2ccccc2)C1 (stereo unspecified) 15%
O=C(O)Cc1ccc(-c2ccccc2)cc1 54.5%
C[C@H](CO)N1C[C@H](C)[C@@H](CN(C)S(=O)(=O)c2ccc(F)cc2)Oc2c(NC(=O)Nc3ccccc3)cccc2C1=O 14.5%
CCOc1c2ccc(C(=O)NCc3ccc4c(c3)OCO4)cc2nn1C 19.6%
CCOC(=O)c1[nH]c2ccc(OC)cc2c1NC(=O)CCN1CCN(Cc2ccccc2)CC1 38.6%
CCN(CCCCOC(=O)c1ccc(OC)c(OC)c1)C(C)Cc1ccc(OC)cc1 (stereo unspecified) 8.66%
CCN(CC)CCN(C(=O)c1cccc([N+](=O)[O-])c1)c1nc2ccc(OC)cc2s1 10.8%
COc1ccc(C2C=C(c3ccc(Br)cc3)Nc3nc(NS(C)(=O)=O)nn32)cc1 (stereo unspecified) 31.6%
Cc1cc(C)cc(Oc2nc3c(C)cccn3c(=O)c2/C=C(\C#N)C(=O)NC2CCS(=O)(=O)C2)c1 (stereo unspecified) 18.8%
Cc1nc(NC(CC(C)C)C(=O)O)c2nc(C)oc2n1 (stereo unspecified) 11.3%
CCOc1cc(C(=O)OCC(=O)Nc2cccc(C)c2)ccc1OCC(=O)N1CCOCC1 25.3%
COc1ccc(S(=O)(=O)Nc2cccnc2)c(Cl)c1Cl 12.6%
CCN1CCN(C2CCCCC2NS(=O)(=O)c2ccc(Cl)cc2)CC1 (stereo unspecified) 16.2%
Cc1cc(Nc2ccccc2)nc(N)n1 85.1%
COc1ccc(C(=O)NC(C)Cn2nc(C)cc2C)cc1OC1CCN(C(C)=O)CC1 (stereo unspecified) 16.1%
O=C1C=CC(=O)N1c1ccc(N2CCCCC2)cc1 6.75%
O=C(Nc1ccccc1C(=O)N1CCCCC1)c1ccco1 20.4%
O=C(CNC(=O)OCc1ccccc1)Oc1cc2oc(=O)cc(-c3ccccc3)c2cc1Cl 22.2%
